Source: PubChem BioAssay (NCI)
The panel holds about 79,000 compounds, 15% with a hit somewhere; the sample as a whole holds those more often. Active and inactive are the calls of the source. Rule as the data show it: active = growth inhibition above about 70%; inactive = the rest. Where a SMILES comes first, the peptide text is derived from it. [ ]: non-standard residue; d: D form. The star is where a group is joined. ξ: configuration not given here. ξV = CC(C)C(N)C(=O)O; ClAc = O=C(CCl)*

Legend:
[1] = NCI Yeast Anticancer Drug Screen. Data for the rad50 strain (AID 155);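 also: 0% = growth of vehicle-only cultures of the same strain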; settings: S. cerevisiae rad50 strain growth inhibition; at 50.0 µM; active compounds read high
How it was run: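 Growth of the mutant yeast was measured after compound exposure and referenced to vehicle-treated cultures.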

[2] = NCI Yeast Anticancer Drug Screen. Data for the mec2-1 strain (AID 157); settings: S. cerevisiae mec2-1 strain, at 50.0 µM, active compounds read high
How it was run: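 Vehicle-treated cultures served as reference for growth inhibition of compound-exposed mec2-1 yeast.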

[3] = NCI Yeast Anticancer Drug Screen. Data for the sgs1 mgt1 strain (AID 161);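 also: 0% = growth of cultures given vehicle only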; settings: S. cerevisiae sgs1 mgt1 strain, at 50.0 µM, active compounds read high
How it was run: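 Genetically altered yeast, compound exposure, growth inhibition relative to vehicle.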

[4] = NCI Yeast Anticancer Drug Screen. Data for the mlh1 rad18 strain (AID 175); settings: S. cerevisiae mlh1 rad18 strain growth inhibition; at 50.0 µM; active compounds read high
How it was run: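 Vehicle-treated cultures served as the reference for growth inhibition in a yeast strain carrying DNA damage repair alterations exposed to each compound.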

[5] = NCI Yeast Anticancer Drug Screen. Data for the bub3 strain (AID 167); settings: S. cerevisiae bub3 mutant strain, at 50.0 µM, active compounds read high
How it was run: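 Whole-cell yeast assay. The mutant strain was incubated with compounds, and growth inhibition was determined by comparison with vehicle-treated cells.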

Measured: growth inhibition

N#CC1(C#N)C2CCCCC23OC(=N)C1(C#N)C(c1ccccc1)O3 (stereo not given)
inactive: [1] 9.3% | [2] 12.2% | [3] -22.7% | [4] -16.6%

OCC(CO)(CO)COCC(CO)(CO)COCC(CO)(CO)CO
inactive: [1] -43% | [2] -42.5% | [3] -20.9% | [5] -9.15% | [4] -25.1%

O=C(/C=C(\[O-])c1ccccc1)CCCCCCC(=O)/C=C(\[O-])c1ccccc1.O=C(/C=C(\[O-])c1ccccc1)CCCCCCC(=O)/C=C(\[O-])c1ccccc1.O=C(/C=C(\[O-])c1ccccc1)CCCCCCC(=O)/C=C(\[O-])c1ccccc1.[La+3].[La+3]
inactive: [1] -2.3% | [2] -8.75% | [3] 5.5% | [5] 12.3% | [4] -10.1%

C=C1C(=O)O[C@H]2C[C@@]3(C)[C@H](O)CCC(=C)[C@@H]3[C@@H](OC(C)=O)[C@H]12
inactive: [1] 2.95% | [2] 25.4% | [3] 0.05% | [5] -26.8% | [4] -29.4%

CC(=Nc1ccncc1)C(C)=Nc1ccncc1
active: [1] 89.7% | [2] 93.6% | [3] 89.8% | [5] 89.8% | [4] 88.7%

Cc1ccc(NC2=N/C(=C/c3ccccc3)C(Cl)=N2)cc1
inactive: [1] -10.1% | [2] -30.6% | [3] 16.9% | [4] -51%

CC(C)Cc1ccc(C(C)C(=O)O)cc1 (stereo not given)
inactive: [1] 0.5% | [2] 9.7% | [3] -4.5% | [5] -26.1% | [4] 3.25%

CCCCCCCCCCCCCCCCOc1ccc(C)cc1
inactive: [1] -14.3% | [2] -29.5% | [4] -27.9%

O=C(/C=C(\[O-])c1ccccc1)CCCCCCC(=O)/C=C(\[O-])c1ccccc1.O=C(/C=C(\[O-])c1ccccc1)CCCCCCC(=O)/C=C(\[O-])c1ccccc1.O=C(/C=C(\[O-])c1ccccc1)CCCCCCC(=O)/C=C(\[O-])c1ccccc1.[Y+3].[Y+3]
inactive: [1] 7.3% | [2] -3.7% | [3] 8.75% | [4] -1.85%

CCCN1CCc2cc(OC)c(OC)cc2C1Cc1ccc(OC)c(OC)c1 (stereo not given)
inactive: [1] -13.8% | [2] -0.2% | [4] -5.7%

O=C(/C=N/O)Nc1cc(Cl)ccc1Cl
inactive: [1] 17.6% | [2] 15.4% | [4] 17.3%

COc1cc(/C=N/n2cnnc2)cc(OC)c1OC
inactive: [1] -8.35% | [2] 5.45% | [4] -13.7%

CCOc1cccc(/C=C2\N=C(c3ccccc3)OC2=O)c1
inactive: [1] 4.35% | [2] 25% | [4] 10.9%

O=C(CN1CCOCC1)Nc1cccc(C(F)(F)F)c1
inactive: [1] -33.7% | [2] -31.4% | [4] -35.4%

CCC(=O)CC1CCCC(CC(=O)CC)N1C (stereo not given)
inactive: [1] -4.6% | [2] -2.55% | [4] 17.6%

c1ccc(-c2nc3ccc4ccccc4c3nc2-c2ccccc2)cc1
inactive: [1] -8.85% | [2] -35.2% | [4] 1.85%

CCN(CC)C(C(=O)Nc1ccccc1)C(=O)Nc1ccccc1
inactive: [1] 3.7% | [2] 2.8% | [4] -4.9%

S=c1[nH]nc(NC2CCCCC2)s1
inactive: [1] -4.4% | [2] -12% | [4] -7.1%

OCNC(=S)c1c(Cl)cccc1Cl
inactive: [1] -4.25% | [2] -18.1% | [4] -6.6%

CCn1c(C)[n+](CC)c2ccc(C(F)(F)F)cc21
inactive: [1] -6.4% | [2] -10.7% | [4] 14.9%

C[N+]12OC3CC1C1OC1C2C3 (stereo not given)
inactive: [1] -4.55% | [2] -9.4% | [4] 25.4%

O=C1OC(c2ccccc2)=N/C1=C/c1cccs1
inactive: [1] 6.85% | [2] -23.1% | [4] -24.8%

COC(=O)C(C)CN1CC(C)OC(C)C1 (stereo not given)
inactive: [1] -25.2% | [2] -26.2% | [4] -13.2%

O=C(Cc1cccc2ccccc12)N/N=C/c1ccc2c(c1)CCC2
inactive: [1] 14.9% | [2] -13.2% | [4] -8.45%

N#C/C(=C1C=C(Br)/C(=N\O)C=C\1Cl)c1ccc(Cl)cc1
inactive: [1] 30.9% | [2] 4.55% | [4] 27.7%

Cc1cc(CSC(=N)N)c(C)cc1CSC(=N)N
inactive: [1] -12.1% | [2] -39.6% | [4] -7.5%

N#C/C(=C/c1ccccc1Cl)C(N)=O
inactive: [1] -12.2% | [2] -7.05% | [4] 6.15%

COc1ccccc1Oc1ccc(N=Cc2ccc(C)cc2)cc1
inactive: [1] -16.4% | [2] -25.3% | [4] 5.3%

O=C(OCC1OC(Oc2ccccc2CO)C(O)C(O)C1O)c1ccccc1 (stereo not given)
inactive: [1] -2.1% | [2] 1.45% | [4] 0.45%

S=C(NNc1ccccc1)NC1CCCCC1
inactive: [1] 7.35% | [2] -37.2% | [4] -8.6%

CC1=NN(c2ccccc2)C(=O)C1CCC#N (stereo not given)
inactive: [1] 10.6% | [2] -12.9% | [4] 31.4%

N#C/C(=C/c1c(O)ccc2ccccc12)C(N)=O
inactive: [1] 33.7% | [2] 18.4% | [4] 60.9%

CC(CN1CCCC1)C(O)(Cc1ccccc1)c1ccccc1 (stereo not given)
inactive: [1] -0.05% | [2] -2.7% | [4] -4.15%

COc1ccc(/C(C#N)=C2C=C(Cl)/C(=N/O)C=C/2Cl)cc1
inactive: [1] -6.55% | [2] -7.45% | [4] -19.2%

COc1cc(-c2cc(=O)c3c(O)cc(C)cc3o2)cc(OC)c1OC
inactive: [1] -0.85% | [2] -9.8% | [4] -17.8%

CCCCCCCCCCCCCCCC(C)(C)O
inactive: [1] -29% | [2] -27.6% | [4] 5.1%

COc1ccc2ccccc2c1/C=N/N1CCCCC1
inactive: [1] 32.3% | [2] 19.6% | [4] 1.05%

NC(=O)NC(CCCN=C(N)N)C(=O)O (stereo not given)
inactive: [1] -21.4% | [2] -36.3% | [4] -36.1%

Cc1ccc(NC(=O)/C=C/C(=O)O)c(NC(=O)/C=C/C(=O)O)c1
inactive: [1] 4.8% | [2] -1.15% | [4] 28.8%

CC1(C)OC(=O)C(=Cc2c(Cl)cccc2Cl)C(=O)O1
inactive: [1] 0.05% | [2] 7.85% | [4] -7.3%

CC(C)C(NC(=O)CNC(=O)CCl)C(=O)O (stereo not given) (ClAc-Gly-[ξV]-OH)
inactive: [1] 7.6% | [2] -16.5% | [4] 4.1%

ClCCOC(OCCCl)OCCCl
inactive: [1] -7.4% | [2] -28.3% | [4] 4.85%

CC1(c2ccc3ccccc3c2)CCC(=O)O1 (stereo not given)
inactive: [1] -2.75% | [2] -30% | [4] -4.8%

Nc1ccc(Nc2nc3ccccc3s2)c(O)c1
inactive: [1] 22.6% | [2] 2.15% | [4] 24.6%

OC(c1ccc(F)cc1)(c1cccs1)C1CC1 (stereo not given)
inactive: [1] -9.55% | [2] -4.75% | [4] -20.2%

Cc1ccc(CNc2ccc(F)cc2)cc1
inactive: [1] 29.9% | [2] 28.9% | [4] 19.8%

CCOC(=O)c1c(C)nc(C)c(C(=O)OCC)c1-c1cccc([N+](=O)[O-])c1
inactive: [1] 29.1% | [2] 2.35% | [4] 25.9%

CCCCCCCCCCCCOc1ccccc1C=O
inactive: [1] 1.5% | [2] -29.8% | [4] -17.4%

CCO/C=C1\SC(=S)N(c2ccc(C(=O)O)cc2)C1=O
inactive: [1] -6.05% | [2] -16.3% | [4] 13.2%
